Laboratory results from PubChem BioAssay (NCI).
About 83,000 compounds went through this panel and 20% of them were active in at least one assay; those are over-represented in the sample as a whole.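 Assay: single dose, 48 h. Readout: percent growth (0 = no net growth; negative = cell death). Active: <10.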 A number with no mark means an inactive call. The source made the active and inactive calls.

Tested on: SK-MEL-5 melanoma
Experiment: NCI-60 one-dose screen, 48 h (100 = growth as untreated, 0 = no growth, -100 = all killed)
Settings: 10 µM unless noted
Method: Growth inhibition of the SK-MEL-5 human tumor cell line is measured as a screen for anti-cancer activity. Cells are grown in 96 well plates and exposed to the test compound for 48 hours. Compounds are tested at a single concentration, which is 10^-5 M for most compounds. The reported endpoint is percent growth (GI% or GIPRCNT), where numbers from 0 - 100% represent growth inhibition, and numbers from -100% - 0 represent cell death. For example, a value of 40 represents 60% growth inhibition. A value of 0 means no net growth occurred over the course of the experiment. A value of -40 indicates 40% of cells at the beginning of the experiment died by the end of the experiment. A value of -100 means all cells are dead at the end of the experiment.
NCI-60 Human Tumor Cell Lines Screen was performed using the standard one-dose NCI protocol, which is described in more detail at https://dtp.cancer.gov/discovery_development/nci-60/default.htm.
Compounds with GIPRCNT values below 10 were considered active. Activity score was based on GIPRCNT using the following formula: […]
Score is 0 for GIPRCNT values of 100 or above, 50 for GIPRCNT values of 0, and 100 for GIPRCNT values of -100.

| Compound | growth |
| --- | --- |
| Cc1cc(N2CCN(CCNc3ccnc4cc(Cl)ccc34)CC2)nc(N2CCOCC2)n1 | 25.4% |
| Cc1cccc(CNc2c3ccccc3nc3ccccc23)c1 | 19.8% |
| O=C(Nc1nc2ccc(C(=O)N3CCN(/C=C/c4ccccc4)CC3)cc2s1)c1ccc(NCCc2ccccc2)c([N+](=O)[O-])c1 | 15% |
| CCSc1oc(-c2ccccc2)nc1[P+](c1ccccc1)(c1ccccc1)c1ccccc1 | -91.8% (active) |
| Cn1cc(-c2csc(-c3cn(C(=O)OC(C)(C)C)c4ccc(Br)cc34)n2)c2ccnc(Cl)c21 | 95% |
| COc1ccccc1N1CCCCC1 | 108% |
| CCOC(=O)C1=C(N)Oc2c(sc3c(F)cccc23)C1c1ccc(O)cc1 (stereo not given) | 18% |
| CSc1nc2ccccc2cc1/C=[N+](\[O-])c1ccccc1 | 52.5% |
| Cc1cccc(/C=C2\CN(C(=O)OC(C)(C)C)C/C(=C\c3cccc(C)c3)C2=O)c1 | 101% |
| O=C(Nc1cccc(Cl)c1)Nc1cccc(Cn2c(=O)[nH]c3ccc(Oc4ncccn4)cc3c2=O)c1 | 25.5% |
| Cc1[nH]c(C(=O)Nc2ccccc2OC2CCNCC2)c(Cl)c1Cl | -40.6% (active) |
| CCOC(=O)c1c(NC(=O)c2ccc(Cl)cc2)sc2c(CN(C)C)c(O)ccc12 | 87.4% |
| Oc1c(Br)cc(Br)c2ccc(Cn3cc(-c4ccccc4C(F)(F)F)nn3)nc12 | 103% |
| COc1ccc(F)cc1/C=C/C(=O)/C=C(/C=C/c1cc(F)ccc1OC)OB(F)F | 53.6% |
| COc1ccc(-c2cc(-c3ccc(Cl)cc3)c(C#N)c(=O)n2Cc2ccc(C(=O)Nc3ccccc3N)cc2)cc1 | 80.9% |
| COC1=CC(c2ccc[nH]2)=N/C1=C\c1[nH]c(C)c(C)c1CCC(=O)OCc1ccccc1 | -89.2% (active) |
| C#CCOc1cccc(Nc2ncnc3cc(NC(=O)C=C)ccc23)c1 | 8.74% (active) |
| N#Cc1ccc2c(c1)C(=O)c1c-2n(CCCN)c(=O)c2cc([N+](=O)[O-])ccc12 | -100% (active) |
| Cc1cc(S(=O)(=O)/N=C(\N)n2nc(C)c(C)c2C)c(SCc2ccccc2)cc1Cl | 94.7% |
| O=C(O)c1ccc(-n2cc(/C=N/Nc3ccccc3)c(-c3ccc(F)cc3F)n2)cc1 | 58% |

| Compound | growth |
| --- | --- |
| CCCCNCCCCCNc1cc(OC)cc2cccnc12 | 94.3% |
| N#Cc1ccc(O)c(C2=NCC(c3ccccc3)O2)c1 (stereo not given) | 39.1% |
| O=C1Nc2ccc(C(=O)O)cc2/C1=N/c1nnc(Sc2ccccc2)s1 | 104% |
| Cn1cc(C(=O)c2nc(-c3c[nH]c4ccccc34)no2)c2cc(F)ccc21 | 25.3% |
| c1ccc2cc(C[n+]3ccn(CCCCCCCCCCn4cc[n+](Cc5ccc6ccccc6c5)c4)c3)ccc2c1 | -56.4% (active) |
| CC1CCN(S(=O)(=O)c2ccc(S(=O)(=O)N3CCCC(c4nc5c(nnn5Cc5cccc(Cl)c5)c(=O)[nH]4)C3)cc2)CC1 (stereo not given) | 24.1% |
| COCCNC(=O)Nc1ccc2nc(-c3cccs3)c(-c3cccs3)nc2c1 | 89.5% |
| CCOc1ccc(NC(=O)CSc2oc(-c3ccccc3)nc2S(=O)(=O)c2ccc(C)cc2)cc1 | 81.2% |
| COC(=O)CC[C@H](C)[C@H]1CC[C@H]2[C@@H]3CC[C@@H]4CC5(CC[C@]4(C)[C@H]3CC(=O)[C@]12C)Nc1ccccc1NC5=NC(C)(C)C (stereo not given in full) | 77.5% |
| CCn1c(SCC(=O)N/N=C(\C)c2ccc(Cl)cc2)nc2c1c(=O)n(C)c(=O)n2C | 99.3% |
| CCOC(=O)c1nn(-c2ccc(S(N)(=O)=O)cc2)c2nc(C)cc(=O)n12 | 106% |
| CCn1cc(C(=O)NNC(=S)Nc2ccc(C)cc2)c(=O)c2ccc(C)nc21 | 101% |
| CN(C)CCNC(=O)c1ccc(-c2nc3ccc4[nH]ncc4c3c3c2C2CCC3C2)cc1 (stereo not given) | 16.4% |
| CCOC(=O)c1csc(NC(=O)COc2ccc(/C=C3\Oc4ccccc4C3=O)cc2)n1 | 98.7% |
| CCC(C)N(CCNc1cc(OC)cc2cccnc12)CC(C)C (stereo not given) | 103% |
| CCOC(=O)c1cc2c(n1C)-c1nc(NC(C)=O)sc1CCC2 | 80.4% |
| O=C(Cn1cc(CSc2nc3ccccc3o2)nn1)Nc1ccc(F)cc1F | 98.4% |
| O=C(NNC(=O)c1ccc(NC(=O)c2ccccn2)cc1)Nc1ccc([N+](=O)[O-])cc1 | 102% |
| O=S(=O)(NCCNc1nccc(-c2c(-c3ccc(F)c(O)c3)nc3occn23)n1)c1ccc(Cl)cc1 | 60.9% |
| CN(C)CCNC(=O)c1cc2c3cc(Cl)ccc3[nH]c2c2ncccc12 | -38.8% (active) |
